This is an account of results in PubChem BioAssay (NCI).

Assay in all cases: NCI-60 one-dose screen, 48 h (100 = growth as untreated, 0 = no growth, -100 = all killed)
For one assay, the system named is HCT-15 colon. Conditions: 10 µM unless noted.
For another assay, the system named is HT29 colon. Conditions: 10 µM unless noted.
Another assay concerns SNB-19 CNS. The following applies: 10 µM unless noted.
The test system of a further assay is U251 CNS. The following applies: 10 µM unless noted.
In another assay the test system is PC-3 prostate. Conditions: 10 µM unless noted.
A further assay has as its system SK-MEL-5 melanoma. The following applies: 10 µM unless noted.
The subject of another assay is UACC-62 melanoma. The following applies: 10 µM unless noted.
In the next assay the test system is LOX IMVI melanoma. Conditions: 10 µM unless noted.
Another assay deals with SK-MEL-28 melanoma. The following applies: 10 µM unless noted.
The next assay deals with SK-MEL-2 melanoma. Conditions: 10 µM unless noted.
A further assay deals with EKVX NSCLC. Conditions: 10 µM unless noted.
Another assay concerns SN12C renal. The following applies: 10 µM unless noted.
The subject of another assay is UO-31 renal. The following applies: 10 µM unless noted.
Another assay concerns TK-10 renal. The following applies: 10 µM unless noted.
A further assay concerns ACHN renal. The following applies: 10 µM unless noted.
Another assay has as its system CAKI-1 renal. Conditions: 10 µM.
The test system of another assay is A498 renal. Conditions: 10 µM unless noted.
The subject of a further assay is CCRF-CEM leukemia. The following applies: 10 µM unless noted.
The next assay relates to MOLT-4 leukemia. The following applies: 10 µM unless noted.

This is part of a sample that, as a whole, favours compounds with a hit. Of some 83,000 tested, about 20% had one in any assay.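 In brief: 96-well plates, 48 h treatment, single concentration, percent growth endpoint.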 A number with no mark means an inactive call. Calls of active or inactive are those of the source. The calls were made as follows: active = growth percent below 10; inactive = the rest.

Take `O=C1NC(=O)/C(=C/c2ccc(OCc3cc4ccccc4nc3Cl)cc2)S1`: the growth was 88.3% in the assay on HCT-15 colon; 117% in the assay with HT29 colon; 100% with SNB-19 CNS; 101% in the assay on U251 CNS; 92% with PC-3 prostate; 84.4% in the assay on SK-MEL-5 melanoma. Moreover, the growth in the assay on UACC-62 melanoma was 83.7%; in the assay with LOX IMVI melanoma, 56.4%; in the assay on SK-MEL-28 melanoma, 104%; with SK-MEL-2 melanoma, 112%; in the assay on EKVX NSCLC, 99.3%; in the assay with SN12C renal it was 95.9%. In addition, the growth with UO-31 renal was 80.6%; in the assay with TK-10 renal, 110%; in the assay on ACHN renal it was 92.8%; with CAKI-1 renal it was 97.1%; with A498 renal it was 100%; in the assay on CCRF-CEM leukemia, 88.9%. The growth in the assay with MOLT-4 leukemia is 101%.

Turning to `COc1cc(C2=NN(C(C)=O)C(c3ccc(N4CCOCC4)cc3)C2)cc(OC)c1OC` (centres undefined), the growth is 107% with HCT-15 colon; 109% in the assay with HT29 colon; 98.6% with SNB-19 CNS; 104% in the assay with U251 CNS; 106% in the assay on PC-3 prostate; 97.7% with SK-MEL-5 melanoma. The growth with UACC-62 melanoma was 87.8%; in the assay on LOX IMVI melanoma, 98.1%; with SK-MEL-28 melanoma it was 104%; in the assay on SK-MEL-2 melanoma, 97%; in the assay with EKVX NSCLC, 101%; with SN12C renal, 98.3%. Further, the growth was 84% in the assay on UO-31 renal; 108% in the assay on TK-10 renal; 99.6% with ACHN renal; 94.7% in the assay with CAKI-1 renal; 78.7% in the assay with A498 renal; 97.3% in the assay on CCRF-CEM leukemia. For the same compound, in the assay with MOLT-4 leukemia, the growth is 106%.

Regarding `CCCCCc1ccc(S(=O)(=O)N(C(C)=O)c2cccc(-c3csc(N(CCN4CCN(C)CC4)C(C)=O)n3)c2)cc1`, the growth in the assay on HCT-15 colon was -13.6% (active); with HT29 colon, -41.4% (active); in the assay on SNB-19 CNS, 60.6%; in the assay with U251 CNS it was -10.8% (active); with PC-3 prostate it was 62.5%; in the assay on SK-MEL-5 melanoma, -97.7% (active). Further, the growth in the assay with UACC-62 melanoma was -71.4% (active); in the assay with LOX IMVI melanoma, -92.1% (active); in the assay with SK-MEL-28 melanoma it was -85.8% (active); in the assay with SK-MEL-2 melanoma it was 92.8%; in the assay with EKVX NSCLC, 61.8%; with UO-31 renal it was -69.2% (active). Moreover, the growth is 99.2% with TK-10 renal; -10.5% (active) with ACHN renal; 20.5% in the assay with CAKI-1 renal; 71.1% in the assay on A498 renal; 4.61% (active) with CCRF-CEM leukemia; -9.16% (active) in the assay on MOLT-4 leukemia.

`Cc1nn(-c2ccc(Cl)cc2)c(C)c1N=Nc1ccc2oc(=O)ccc2c1`: the growth with HCT-15 colon is 81.4%; in the assay on HT29 colon it was 94.5%; in the assay with SNB-19 CNS, 97.3%; in the assay with U251 CNS, 82.8%; with PC-3 prostate, 80.3%; with SK-MEL-5 melanoma, 84.3%. The growth in the assay on UACC-62 melanoma was 80.5%; in the assay on LOX IMVI melanoma, 69.6%; in the assay with SK-MEL-28 melanoma, 82.5%; with SK-MEL-2 melanoma, 110%; with EKVX NSCLC it was 85.6%; with SN12C renal, 56.4%. Further, the growth was 64.8% with UO-31 renal; 89.6% in the assay with TK-10 renal; 79.4% in the assay with ACHN renal; 73.7% in the assay on CAKI-1 renal; 85.6% with A498 renal; 82% in the assay on CCRF-CEM leukemia. For the same compound, the growth in the assay on MOLT-4 leukemia was 89.3%.

With `CCC(=O)Nc1cc(Nc2cc(NC3CC3)n3ncc(C#N)c3n2)ccc1C`, the growth with HCT-15 colon was 13%; in the assay with HT29 colon, 25.8%; in the assay with SNB-19 CNS, 25.9%; with U251 CNS it was 19.5%; in the assay with PC-3 prostate, 19.7%; in the assay on SK-MEL-5 melanoma, 15.2%. Moreover, the growth was 18.9% in the assay on UACC-62 melanoma; 21.1% with LOX IMVI melanoma; 46.3% in the assay with SK-MEL-28 melanoma; 32.6% with SK-MEL-2 melanoma; 39.1% in the assay with EKVX NSCLC; 43.4% with SN12C renal. Also, the growth was 19.7% with UO-31 renal; 15.5% with TK-10 renal; 13.8% with ACHN renal; 14.7% in the assay with CAKI-1 renal; -21.5% (active) with A498 renal; 17.1% in the assay with CCRF-CEM leukemia. In addition, the growth in the assay on MOLT-4 leukemia is 40.1%.

Turning to `O=C(O)c1ccc(-n2cc(CNc3ccc(F)cc3)c(-c3ccc(C(F)(F)F)cc3)n2)cc1`, the growth is 65.4% in the assay with HCT-15 colon; 96.9% in the assay on HT29 colon; 84.3% in the assay with SNB-19 CNS; 79.3% with U251 CNS; 79.4% with PC-3 prostate; 67.9% in the assay on SK-MEL-5 melanoma. For the same compound, the growth with UACC-62 melanoma was 89.9%; in the assay with LOX IMVI melanoma it was 99.5%; with SK-MEL-28 melanoma, 88.1%; in the assay on SK-MEL-2 melanoma, 110%; with EKVX NSCLC, 74.4%; in the assay with SN12C renal, 94.4%. In addition, the growth with UO-31 renal is 67.2%; in the assay with TK-10 renal, 110%; with ACHN renal it was 76.6%; in the assay on CAKI-1 renal it was 76.2%; in the assay on A498 renal it was 90.3%; with CCRF-CEM leukemia, 81.9%. In the assay on MOLT-4 leukemia, the growth is 81%.

In the case of `O=C(CN1C(=O)S/C(=C\c2ccccc2)C1=O)Nc1ccc(C(=O)/C=C/c2cc3ccccc3nc2Cl)cc1`, the growth in the assay with HCT-15 colon is 88.5%; in the assay with HT29 colon, 94.8%; with SNB-19 CNS, 86.2%; with U251 CNS, 93.4%; in the assay with PC-3 prostate it was 81.6%; in the assay on SK-MEL-5 melanoma it was 24.3%. For the same compound, the growth was 66.2% in the assay with UACC-62 melanoma; 73.3% in the assay with LOX IMVI melanoma; 95.8% in the assay on SK-MEL-28 melanoma; 83.1% in the assay with SK-MEL-2 melanoma; 65.3% in the assay on EKVX NSCLC; 57.7% in the assay with UO-31 renal. The growth was 84.9% in the assay with TK-10 renal; 83% in the assay on ACHN renal; 64.1% in the assay with CAKI-1 renal; 86% in the assay with A498 renal; 77.2% with CCRF-CEM leukemia; 51.4% in the assay with MOLT-4 leukemia.

As to `COc1ccc(-c2nnc(SCc3ccc(O)c4ncccc34)o2)cc1`, the growth with HCT-15 colon was 10.1%; with HT29 colon, 89.1%; in the assay with SNB-19 CNS it was 22.3%; in the assay with U251 CNS, 20%; in the assay with PC-3 prostate it was 26.2%; with SK-MEL-5 melanoma it was 9.31% (active). Besides, the growth in the assay with UACC-62 melanoma was 42.8%; in the assay with LOX IMVI melanoma, 19.7%; in the assay on SK-MEL-28 melanoma, 41.7%; in the assay with SK-MEL-2 melanoma it was 48.3%; in the assay with EKVX NSCLC, 57.8%; in the assay with SN12C renal it was 46.6%. Besides, the growth in the assay with UO-31 renal is 8.44% (active); with TK-10 renal, 56.4%; in the assay with CAKI-1 renal, 32.1%; in the assay with A498 renal it was 69.8%; in the assay with CCRF-CEM leukemia it was 15.7%; in the assay with MOLT-4 leukemia, 28.1%.
